Experimental data reported in publication PMC11006913.
Numbering of substitutions follows the chain as printed.

Columns and labels:
Assay in all cases: PBM; 200 nM protein, PBS
Details in all cases: dsDNA, one strand shown
PRRX1 [1] = biological target: PRRX1 (Homo sapiens, UniProt P54821 80-166, F113S)
PRRX1 [2] = biological target: PRRX1 (Homo sapiens, UniProt P54821 80-166)
SIX6 [3] = biological target: T1, SIX6 (Homo sapiens, UniProt O95475 114-200, L167M)
T1 sequence: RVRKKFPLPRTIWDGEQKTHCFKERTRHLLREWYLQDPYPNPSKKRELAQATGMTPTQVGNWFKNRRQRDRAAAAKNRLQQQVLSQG

SIX6 [4] = biological target: T2, SIX6 (Homo sapiens, UniProt O95475 114-200, L167V)
T2 sequence: T1 sequence with M54V

SIX6 [5] = biological target: T3, SIX6 (Homo sapiens, UniProt O95475 114-200)
T3 sequence: T1 sequence with M54L

SIX6 [6] = biological target: T4, SIX6 (Homo sapiens, UniProt O95475 114-200, T165I)
T4 sequence: T1 sequence with T52I, M54L

HOXB6 [7] = biological target: HOXB6 (Homo sapiens, UniProt P17509 132-218, K202E)
HOXA4 = HOXA4 (Homo sapiens, UniProt Q00056 201-287, R217L)
HOXB6 [8] = biological target: HOXB6 (Homo sapiens, UniProt P17509 132-218)
HOXA2 [9] = biological target: HOXA2 (Homo sapiens, UniProt O43364 129-215, R185T)
MSX2 = MSX2 (Homo sapiens, UniProt P35548 130-214, R199I)
HOXA2 [10] = biological target: HOXA2 (Homo sapiens, UniProt O43364 129-215, R185K)
SIX6 [11] = biological target: T5, SIX6 (Homo sapiens, UniProt O95475 114-200, T139Q)
T5 sequence: T1 sequence with T26Q, M54L

ALX1 [12] = biological target: ALX1 (Homo sapiens, UniProt Q15699 118-204, L144V)
ALX1 [13] = biological target: ALX1 (Homo sapiens, UniProt Q15699 118-204, L144R)
ALX1 [14] = biological target: ALX1 (Homo sapiens, UniProt Q15699 118-204)
ALX3 [15] = biological target: ALX3 (Homo sapiens, UniProt O95076 139-225, N203Q)
ALX3 [16] = biological target: ALX3 (Homo sapiens, UniProt O95076 139-225)
ALX3 [17] = biological target: ALX3 (Homo sapiens, UniProt O95076 139-225, N203S)
PITX2 = PITX2 (Homo sapiens, UniProt Q99697 72-157)
PAX4 [18] = biological target: T6, PAX4 (Homo sapiens, UniProt O43316 9-242, R227W)
T6 sequence: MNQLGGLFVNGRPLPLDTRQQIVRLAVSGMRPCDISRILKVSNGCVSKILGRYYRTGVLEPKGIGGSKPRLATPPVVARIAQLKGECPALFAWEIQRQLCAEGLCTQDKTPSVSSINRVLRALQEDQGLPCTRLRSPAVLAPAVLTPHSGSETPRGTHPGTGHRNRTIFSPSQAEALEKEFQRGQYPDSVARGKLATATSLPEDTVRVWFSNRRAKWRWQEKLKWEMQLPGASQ

PAX4 [19] = biological target: T7, PAX4 (Homo sapiens, UniProt O43316 9-242)
T7 sequence: T6 sequence with W219R

PAX4 [20] = biological target: T8, PAX4 (Homo sapiens, UniProt O43316 9-242, F177Y)
T8 sequence: T6 sequence with F169Y, W219R

SIX6 [21] = biological target: T9, SIX6 (Homo sapiens, UniProt O95475 114-200, L143M)
T9 sequence: T1 sequence with L30M, M54L

SIX6 [22] = biological target: T10, SIX6 (Homo sapiens, UniProt O95475 114-200, L143I)
T10 sequence: T1 sequence with L30I, M54L

PAX4 [23] = biological target: T11, PAX4 (Homo sapiens, UniProt O43316 9-242, F177V)
T11 sequence: T6 sequence with F169V, W219R

Chain of PRRX1 (Homo sapiens, UniProt P54821 80-166, F113S) (P54821 80-166 F113S): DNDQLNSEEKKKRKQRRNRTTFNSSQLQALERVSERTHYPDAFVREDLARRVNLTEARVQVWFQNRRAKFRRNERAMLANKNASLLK
Chain of PRRX1 (Homo sapiens, UniProt P54821 80-166) (P54821 80-166): as the sequence (P54821 80-166 F113S) above, with S34F counted along it
Chain of ALX3 (Homo sapiens, UniProt O95076 139-225, N203S) (O95076 139-225 N203S): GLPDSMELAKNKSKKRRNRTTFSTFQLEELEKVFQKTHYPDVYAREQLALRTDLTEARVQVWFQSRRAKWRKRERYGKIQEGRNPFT
Chain of ALX3 (Homo sapiens, UniProt O95076 139-225) (O95076 139-225): as the sequence (O95076 139-225 N203S) above, with S65N counted along it
Chain of ALX3 (Homo sapiens, UniProt O95076 139-225, N203Q) (O95076 139-225 N203Q): as the sequence (O95076 139-225 N203S) above, with S65Q counted along it
Chain of ALX1 (Homo sapiens, UniProt Q15699 118-204, L144R) (Q15699 118-204 L144R): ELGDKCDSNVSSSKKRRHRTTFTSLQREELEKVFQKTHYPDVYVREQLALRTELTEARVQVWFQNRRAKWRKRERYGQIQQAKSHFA
Chain of HOXA2 (Homo sapiens, UniProt O43364 129-215, R185T) (O43364 129-215 R185T): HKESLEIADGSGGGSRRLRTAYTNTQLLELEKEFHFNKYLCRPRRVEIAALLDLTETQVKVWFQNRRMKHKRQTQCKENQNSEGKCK
Chain of ALX1 (Homo sapiens, UniProt Q15699 118-204) (Q15699 118-204): as the sequence (Q15699 118-204 L144R) above, with R27L counted along it
Chain of HOXB6 (Homo sapiens, UniProt P17509 132-218) (P17509 132-218): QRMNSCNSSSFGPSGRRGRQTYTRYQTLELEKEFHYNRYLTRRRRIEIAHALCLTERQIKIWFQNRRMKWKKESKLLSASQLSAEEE
Chain of ALX1 (Homo sapiens, UniProt Q15699 118-204, L144V) (Q15699 118-204 L144V): as the sequence (Q15699 118-204 L144R) above, with R27V counted along it
Chain of MSX2 (P35548 130-214 R199I): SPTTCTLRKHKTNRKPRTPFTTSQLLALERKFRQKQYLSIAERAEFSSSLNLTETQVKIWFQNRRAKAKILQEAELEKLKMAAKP
Chain of HOXB6 (Homo sapiens, UniProt P17509 132-218, K202E) (P17509 132-218 K202E): as the sequence (P17509 132-218) above, with K71E counted along it
Chain of HOXA4 (Q00056 201-287 R217L): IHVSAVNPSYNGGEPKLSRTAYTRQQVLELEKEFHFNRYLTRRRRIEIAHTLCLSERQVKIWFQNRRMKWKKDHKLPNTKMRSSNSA
Chain of HOXA2 (Homo sapiens, UniProt O43364 129-215, R185K) (O43364 129-215 R185K): as the sequence (O43364 129-215 R185T) above, with T57K counted along it

Sequence: GCACGTCC
- binding signal (PRRX1 [1]): 9.49 upbm affinity estimate (log intensity, higher = more binding, comparable within an allelic series)
- binding signal (PRRX1 [2]): 9.27 upbm affinity estimate (log intensity, higher = more binding, comparable within an allelic series)

Sequence: AATATTAG
- binding signal (PRRX1 [1]): 10.5 upbm affinity estimate (log intensity, higher = more binding, comparable within an allelic series)
- binding signal (PRRX1 [2]): 12.4 upbm affinity estimate (log intensity, higher = more binding, comparable within an allelic series)

Sequence: ATTTTTAA
- binding signal (PRRX1 [1]): 10.4 upbm affinity estimate (log intensity, higher = more binding, comparable within an allelic series)
- binding signal (PRRX1 [2]): 12 upbm affinity estimate (log intensity, higher = more binding, comparable within an allelic series)

Sequence: CGACGGAA
- binding signal (PRRX1 [1]): 9.54 upbm affinity estimate (log intensity, higher = more binding, comparable within an allelic series)
- binding signal (PRRX1 [2]): 9.34 upbm affinity estimate (log intensity, higher = more binding, comparable within an allelic series)

Sequence: GCGGTTCC
- binding signal (PRRX1 [1]): 9.66 upbm affinity estimate (log intensity, higher = more binding, comparable within an allelic series)
- binding signal (PRRX1 [2]): 9.31 upbm affinity estimate (log intensity, higher = more binding, comparable within an allelic series)

Sequence: ACTTTATG
- binding signal (PRRX1 [1]): 10 upbm affinity estimate (log intensity, higher = more binding, comparable within an allelic series)
- binding signal (PRRX1 [2]): 10.9 upbm affinity estimate (log intensity, higher = more binding, comparable within an allelic series)

Sequence: AGATCAAT
- binding signal (PRRX1 [1]): 10.1 upbm affinity estimate (log intensity, higher = more binding, comparable within an allelic series)
- binding signal (PRRX1 [2]): 11.6 upbm affinity estimate (log intensity, higher = more binding, comparable within an allelic series)

Sequence: GCCAGCAC
- binding signal (PRRX1 [1]): 9.45 upbm affinity estimate (log intensity, higher = more binding, comparable within an allelic series)
- binding signal (PRRX1 [2]): 9.5 upbm affinity estimate (log intensity, higher = more binding, comparable within an allelic series)

Sequence: GCGATACC
- binding signal (SIX6 [3]): 10.3 upbm affinity estimate (log intensity, higher = more binding, comparable within an allelic series)

Sequence: AACGATAC
- binding signal (SIX6 [4]): 10.9 upbm affinity estimate (log intensity, higher = more binding, comparable within an allelic series)

Sequence: CATATCAC
- binding signal (SIX6 [4]): 10.9 upbm affinity estimate (log intensity, higher = more binding, comparable within an allelic series)

Sequence: CATAACAC
- binding signal (SIX6 [5]): 10.1 upbm affinity estimate (log intensity, higher = more binding, comparable within an allelic series)
- binding signal (SIX6 [6]): 10.1 upbm affinity estimate (log intensity, higher = more binding, comparable within an allelic series)

Sequence: CCGATACC
- binding signal (SIX6 [3]): 10 upbm affinity estimate (log intensity, higher = more binding, comparable within an allelic series)

Sequence: ACGATCCG
- binding signal (SIX6 [3]): 9.98 upbm affinity estimate (log intensity, higher = more binding, comparable within an allelic series)

Sequence: AATCGATT
- binding signal (HOXB6 [7]): 9.7 upbm affinity estimate (log intensity, higher = more binding, comparable within an allelic series)
- binding signal (HOXA4): 12 upbm affinity estimate (log intensity, higher = more binding, comparable within an allelic series)
- binding signal (HOXB6 [8]): 11 upbm affinity estimate (log intensity, higher = more binding, comparable within an allelic series)

Sequence: CTAATCAC
- binding signal (HOXA2 [9]): 12.7 upbm affinity estimate (log intensity, higher = more binding, comparable within an allelic series)
- binding signal (MSX2): 11.1 upbm affinity estimate (log intensity, higher = more binding, comparable within an allelic series)
- binding signal (HOXA2 [10]): 13.3 upbm affinity estimate (log intensity, higher = more binding, comparable within an allelic series)

Sequence: CGGGTATC
- binding signal (SIX6 [11]): 11.1 upbm affinity estimate (log intensity, higher = more binding, comparable within an allelic series)

Sequence: GGGATCAC
- binding signal (SIX6 [11]): 11.1 upbm affinity estimate (log intensity, higher = more binding, comparable within an allelic series)

Sequence: ACGGATAA
- binding signal (ALX1 [12]): 8.5 upbm affinity estimate (log intensity, higher = more binding, comparable within an allelic series)
- binding signal (ALX1 [13]): 8.23 upbm affinity estimate (log intensity, higher = more binding, comparable within an allelic series)
- binding signal (ALX1 [14]): 8.73 upbm affinity estimate (log intensity, higher = more binding, comparable within an allelic series)

Sequence: TCTTATCA
- binding signal (ALX3 [15]): 8.33 upbm affinity estimate (log intensity, higher = more binding, comparable within an allelic series)
- binding signal (ALX3 [16]): 9.29 upbm affinity estimate (log intensity, higher = more binding, comparable within an allelic series)
- binding signal (ALX3 [17]): 8.36 upbm affinity estimate (log intensity, higher = more binding, comparable within an allelic series)

Sequence: AAATGGGT
- binding signal (ALX3 [15]): 8.27 upbm affinity estimate (log intensity, higher = more binding, comparable within an allelic series)
- binding signal (ALX3 [16]): 9.3 upbm affinity estimate (log intensity, higher = more binding, comparable within an allelic series)
- binding signal (ALX3 [17]): 8.31 upbm affinity estimate (log intensity, higher = more binding, comparable within an allelic series)

Sequence: TCTGATCA
- binding signal (PITX2): 9.44 upbm affinity estimate (log intensity, higher = more binding, comparable within an allelic series)
- binding signal (PAX4 [18]): 9.94 upbm affinity estimate (log intensity, higher = more binding, comparable within an allelic series)

Sequence: ATTTTGGA
- binding signal (PAX4 [19]): 10.5 upbm affinity estimate (log intensity, higher = more binding, comparable within an allelic series)
- binding signal (PAX4 [20]): 10 upbm affinity estimate (log intensity, higher = more binding, comparable within an allelic series)

Sequence: ATATACCC
- binding signal (SIX6 [3]): 11.1 upbm affinity estimate (log intensity, higher = more binding, comparable within an allelic series)
- binding signal (SIX6 [21]): 10.9 upbm affinity estimate (log intensity, higher = more binding, comparable within an allelic series)
- binding signal (SIX6 [22]): 10.4 upbm affinity estimate (log intensity, higher = more binding, comparable within an allelic series)
- binding signal (SIX6 [6]): 11 upbm affinity estimate (log intensity, higher = more binding, comparable within an allelic series)

Sequence: GGGGTATA
- binding signal (SIX6 [3]): 10.7 upbm affinity estimate (log intensity, higher = more binding, comparable within an allelic series)

Sequence: GGTATCGA
- binding signal (SIX6 [3]): 10.4 upbm affinity estimate (log intensity, higher = more binding, comparable within an allelic series)

Sequence: GTTAACCA
- binding signal (PAX4 [19]): 10.5 upbm affinity estimate (log intensity, higher = more binding, comparable within an allelic series)
- binding signal (PAX4 [23]): 9.85 upbm affinity estimate (log intensity, higher = more binding, comparable within an allelic series)
- binding signal (PAX4 [20]): 9.89 upbm affinity estimate (log intensity, higher = more binding, comparable within an allelic series)
- binding signal (PAX4 [18]): 9.96 upbm affinity estimate (log intensity, higher = more binding, comparable within an allelic series)

Sequence: CCAATCAG
- binding signal (PAX4 [19]): 10.5 upbm affinity estimate (log intensity, higher = more binding, comparable within an allelic series)
- binding signal (PAX4 [23]): 9.65 upbm affinity estimate (log intensity, higher = more binding, comparable within an allelic series)
- binding signal (PAX4 [20]): 9.83 upbm affinity estimate (log intensity, higher = more binding, comparable within an allelic series)
- binding signal (PAX4 [18]): 9.74 upbm affinity estimate (log intensity, higher = more binding, comparable within an allelic series)

Sequence: CCACGTTA
- binding signal (PAX4 [19]): 10.7 upbm affinity estimate (log intensity, higher = more binding, comparable within an allelic series)
- binding signal (PAX4 [23]): 10.1 upbm affinity estimate (log intensity, higher = more binding, comparable within an allelic series)
- binding signal (PAX4 [20]): 10.1 upbm affinity estimate (log intensity, higher = more binding, comparable within an allelic series)
- binding signal (PAX4 [18]): 10.2 upbm affinity estimate (log intensity, higher = more binding, comparable within an allelic series)

Sequence: CCATATCG
- binding signal (SIX6 [3]): 10.1 upbm affinity estimate (log intensity, higher = more binding, comparable within an allelic series)

Sequence: CACGTATC
- binding signal (SIX6 [3]): 10.2 upbm affinity estimate (log intensity, higher = more binding, comparable within an allelic series)

Sequence: ACTGATGC
- binding signal (PAX4 [19]): 10.6 upbm affinity estimate (log intensity, higher = more binding, comparable within an allelic series)
- binding signal (PAX4 [23]): 9.94 upbm affinity estimate (log intensity, higher = more binding, comparable within an allelic series)
- binding signal (PAX4 [20]): 10 upbm affinity estimate (log intensity, higher = more binding, comparable within an allelic series)
- binding signal (PAX4 [18]): 10 upbm affinity estimate (log intensity, higher = more binding, comparable within an allelic series)

Sequence: CGACACCA
- binding signal (SIX6 [3]): 9.52 upbm affinity estimate (log intensity, higher = more binding, comparable within an allelic series)

Sequence: GTATCGGA
- binding signal (SIX6 [3]): 10.1 upbm affinity estimate (log intensity, higher = more binding, comparable within an allelic series)

Sequence: GGCGATAC
- binding signal (SIX6 [3]): 10.1 upbm affinity estimate (log intensity, higher = more binding, comparable within an allelic series)

Sequence: GGGATATA
- binding signal (SIX6 [3]): 10.8 upbm affinity estimate (log intensity, higher = more binding, comparable within an allelic series)
